# Measured values published in PubChem BioAssay (EPA / NIEHS).
# The source made the active and inactive calls. The calls were made as follows: active = hit-call score of the fitted dose curve at least 0.9, where 1 is the maximum; inactive = score below 0.9.
# Tests used:
# [1] = read-out: Transforming growth factor beta 1 (TGFb1), TGFB1 (gene 7040); test: BSK_KF3CT_TGFb1: BioMAP Diversity Plus: KF3CT Assay for Transforming growth factor beta 1 (TGFb1) Biomarker Activity (AID 2283072); details: primary human keratinocytes with fibroblasts; actives raise or lower the signal
# Summary of the method: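 KF3CT co-culture (keratinocytes + fibroblasts), 24 h exposure → TGF-b1 ELISA → bidirectional fit, DMSO = baseline. Parallel SRB total-protein staining (0.1% SRB, 10% TCA fixation, 560 nm) for cytotoxicity.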
# [2] = read-out: C-C motif chemokine 2 (Homo sapiens) (UniProt P13500); test: BSK_KF3CT_MCP1: BioMAP Diversity Plus: KF3CT Assay for Monocyte Chemoattractant Protein 1 (MCP1/CCL2) Biomarker Activity (AID 2283073); details: primary human keratinocytes with fibroblasts; actives raise or lower the signal
# Summary of the method: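 ELISA read-out of MCP-1, 24 h post-dose, in primary human skin keratinocytes co-cultured with fibroblasts. Parallel SRB staining monitors cytotoxicity; changes fitted both directions relative to DMSO.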
# [3] = read-out: Matrix Metallopeptidase 9 (MMP9), MMP9 (gene 4318); test: BSK_KF3CT_MMP9: BioMAP Diversity Plus: KF3CT Assay for Matrix Metallopeptidase 9 (MMP9) Biomarker Activity (AID 2283074); details: primary human keratinocytes with fibroblasts; actives raise or lower the signal
# Summary of the method: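 Values come from bidirectional fitting relative to DMSO of MMP-9 levels, which were measured by ELISA. Measurements were taken 24 h after chemical dosing of a keratinocyte and foreskin fibroblast co-culture.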
# [4] = read-out: urokinase plasminogen activator (uPA), PLAU (gene 5328); test: BSK_KF3CT_uPA: BioMAP Diversity Plus: KF3CT Assay for urokinase plasminogen activator (uPA) Biomarker Activity (AID 2283075); details: primary human keratinocytes with fibroblasts; actives raise or lower the signal
# Summary of the method: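 Values derive from bidirectional fitting against DMSO controls. Keratinocyte/foreskin fibroblast co-cultures received chemical; 24 h later uPA was detected by ELISA, with SRB total-protein staining in parallel wells for overt cytotoxicity.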
# [5] = read-out: CD40, CD40 (gene 958); test: BSK_LPS_CD40: BioMAP Diversity Plus: LPS Assay for CD40 Biomarker Activity (AID 2283076); details: primary human HUVEC with PBMC; actives raise or lower the signal
# Summary of the method: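 In the LPS system of human endothelial cells with peripheral blood mononuclear cells, CD40 levels were read by ELISA 24 h post-treatment. Signal changes in either direction were fitted against the DMSO baseline, with parallel SRB protein staining.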
# [6] = read-out: E-selectin (Homo sapiens) (UniProt P16581); test: BSK_LPS_Eselectin: BioMAP Diversity Plus: LPS Assay for Eselectin Biomarker Activity (AID 2283077); details: primary human HUVEC with PBMC; actives raise or lower the signal
# Summary of the method: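 E-selectin ELISA on LPS-stimulated endothelial cell/PBMC co-cultures, read 24 h post-treatment; gains and losses fitted against DMSO. Parallel SRB staining (0.1% SRB after 10% TCA fixation, 560 nm) flags overt cytotoxicity.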
# [7] = read-out: Interleukin-8 (IL8), CXCL8 (gene 3576); test: BSK_LPS_IL8: BioMAP Diversity Plus: LPS Assay for Interleukin-8 (IL8) Biomarker Activity (AID 2283078); details: primary human HUVEC with PBMC; actives raise or lower the signal
# Summary of the method: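 ELISA read-out of IL-8 after 24 h chemical treatment of LPS-activated endothelial/PBMC human primary co-cultures. Changes either up or down relative to DMSO; overt cytotoxicity checked by sulforhodamine B staining in parallel wells.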
# [8] = read-out: Interleukin-1 alpha (IL1a), IL1A (gene 3552); test: BSK_LPS_IL1a: BioMAP Diversity Plus: LPS Assay for Interleukin-1 alpha (IL1a) Biomarker Activity (AID 2283080); details: primary human HUVEC with PBMC; actives raise or lower the signal
# Summary of the method: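 Readout is IL-1a level by ELISA, 24 h post-dose, fitted as gain or loss relative to DMSO. System: LPS-activated human primary co-culture of vascular endothelium and peripheral blood mononuclear cells, with parallel SRB total-protein cytotoxicity.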
# [9] = read-out: Monocyte Chemoattractant Protein-1 (MCP1), CCL2 (gene 6347); test: BSK_LPS_MCP1: BioMAP Diversity Plus: LPS Assay for Monocyte Chemoattractant Protein-1 (MCP1) Biomarker Activity (AID 2283081); details: primary human HUVEC with PBMC; actives raise or lower the signal
# Summary of the method: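 Secreted MCP-1 read by ELISA at 24 h post-dosing in an LPS-activated co-culture of endothelial cells with peripheral blood mononuclear cells. Fits run in both directions, DMSO as baseline; parallel SRB staining tracks overt cytotoxicity.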
# [10] = BSK_LPS_PGE2: BioMAP Diversity Plus: LPS Assay for Prostaglandin E2 (PGE2) Biomarker Activity (AID 2283082); details: primary human HUVEC with PBMC; actives raise or lower the signal;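 as to AC50: secreted prostaglandin E2 measured by ELISA in LPS-stimulated co-culture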
# Summary of the method: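 Compounds were added to the LPS co-culture of endothelium and PBMC, and PGE2 was measured by ELISA after 24 h. Responses in either direction were fitted with DMSO as baseline.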
# [11] = read-out: Macrophage colony-stimulating factor (MCSF), CSF1 (gene 1435); test: BSK_LPS_MCSF: BioMAP Diversity Plus: LPS Assay for Macrophage colony-stimulating factor (MCSF) Biomarker Activity (AID 2283083); details: primary human HUVEC with PBMC; actives raise or lower the signal
# Summary of the method: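 Bidirectional fitting against DMSO was applied to M-CSF levels read by ELISA at 24 h post-dose. The system pairs human umbilical vein endothelium with peripheral blood mononuclear cells; parallel SRB staining tracked cytotoxicity.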
# [12] = read-out: Tissue Factor, F3 (gene 2152); test: BSK_LPS_TissueFactor: BioMAP Diversity Plus: LPS Assay for Tissue Factor Biomarker Activity (AID 2283084); details: primary human HUVEC with PBMC; actives raise or lower the signal
# Summary of the method: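 Compound was added to an endothelial cell/PBMC co-culture, and after 24 h tissue factor (CD142) was read by ELISA. Gain or loss of signal was fitted against a DMSO baseline, and parallel SRB staining (560 nm) tracked overt cytotoxicity.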
# [13] = read-out: Tumor necrosis factor (Homo sapiens) (UniProt P01375); test: BSK_LPS_TNFa: BioMAP Diversity Plus: LPS Assay for Tumour Necrosis Factor alpha (TNFa) Biomarker Activity (AID 2283085); details: primary human HUVEC with PBMC; actives raise or lower the signal;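 as to AC50: TNFa protein level quantified by ELISA in the co-culture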
# Summary of the method: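 Cells (umbilical vein endothelium plus peripheral blood mononuclear cells) were dosed with chemical, incubated 24 h, then TNFa was quantified by ELISA; values derive from bidirectional fitting with DMSO as baseline.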
# [14] = read-out: Vascular cell adhesion molecule 1 (VCAM1), VCAM1 (gene 7412); test: BSK_LPS_VCAM1: BioMAP Diversity Plus: LPS Assay for Vascular cell adhesion molecule 1 (VCAM1) Biomarker Activity (AID 2283086); details: primary human HUVEC with PBMC; actives raise or lower the signal
# Summary of the method: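 Cells are dosed in an LPS-stimulated endothelial/mononuclear co-culture and, after 24 h, VCAM-1 is quantified by ELISA. Activity in either direction is fitted relative to the DMSO negative control.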
# [15] = read-out: CD38, CD38 (gene 952); test: BSK_SAg_CD38: BioMAP Diversity Plus: SAg Assay for CD38 Biomarker Activity (AID 2283087); details: primary human HUVEC with PBMC; actives raise or lower the signal
# Summary of the method: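 CD38 quantified by ELISA (fluorescence) in a superantigen-activated endothelial cell–PBMC co-culture at 24 h post-dose. Activity fitted in both directions relative to DMSO; parallel SRB and Alamar Blue cytotoxicity read-outs.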
# [16] = read-out: CD40, CD40 (gene 958); test: BSK_SAg_CD40: BioMAP Diversity Plus: SAg Assay for CD40 Biomarker Activity (AID 2283088); details: primary human HUVEC with PBMC; actives raise or lower the signal
# Summary of the method: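 CD40 is measured by fluorescence ELISA in an endothelial/PBMC primary human co-culture at 24 h post-dose. Fitting is bidirectional, DMSO baseline. Parallel SRB staining (560 nm) flags cytotoxicity.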
# [17] = read-out: CD69, CD69 (gene 969); test: BSK_SAg_CD69: BioMAP Diversity Plus: SAg Assay for CD69 Biomarker Activity (AID 2283089); details: primary human HUVEC with PBMC; actives raise or lower the signal;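 as to AC50: cell surface CD69 protein quantified by ELISA with fluorescence detection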
# Summary of the method: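 ELISA, fluorescence read-out: CD69 on human umbilical vein endothelial cell + PBMC co-culture, 24 h post-dosing. Gain or loss of signal fitted bidirectionally against DMSO baseline.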
# [18] = read-out: Monocyte Chemoattractant Protein-1 (MCP1), CCL2 (gene 6347); test: BSK_SAg_MCP1: BioMAP Diversity Plus: SAg Assay for Monocyte Chemoattractant Protein-1 (MCP1) Biomarker Activity (AID 2283090); details: primary human HUVEC with PBMC; actives raise or lower the signal
# Summary of the method: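 Values derive from bidirectional fitting of ELISA-measured MCP1 against DMSO controls. Readings were taken 24 h after dosing human vascular endothelial cells co-cultured with peripheral blood mononuclear cells under superantigen stimulation.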
# [19] = read-out: E-selectin (Homo sapiens) (UniProt P16581); test: BSK_SAg_Eselectin: BioMAP Diversity Plus: SAg Assay for Eselectin Biomarker Activity (AID 2283091); details: primary human HUVEC with PBMC; actives raise or lower the signal
# Summary of the method: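 Cell-surface E-selectin is read by ELISA at 24 h in the SAg co-culture of HUVEC and PBMC. Curves are fitted in both directions relative to DMSO. Parallel SRB total-protein staining tracks overt toxicity.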
# [20] = BSK_LPS_SRB: Viability Assessment in the BioMAP Diversity Plus: LPS Assay (AID 2283079); details: primary human HUVEC with PBMC;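 also: total protein by sulforhodamine B absorbance as a cytotoxicity measure; measured one day after compound addition; fitted in both directions against DMSO so loss or gain of signal counts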
# Summary of the method: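 SRB viability endpoint: cells fixed with 10% TCA, stained with 0.1% SRB, read at 560 nm, 24 h post-dose. HUVEC/PBMC co-culture; signal change in either direction scored relative to DMSO.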
# E-selectin (Homo sapiens), sequence (P16581 whole entry, looked up): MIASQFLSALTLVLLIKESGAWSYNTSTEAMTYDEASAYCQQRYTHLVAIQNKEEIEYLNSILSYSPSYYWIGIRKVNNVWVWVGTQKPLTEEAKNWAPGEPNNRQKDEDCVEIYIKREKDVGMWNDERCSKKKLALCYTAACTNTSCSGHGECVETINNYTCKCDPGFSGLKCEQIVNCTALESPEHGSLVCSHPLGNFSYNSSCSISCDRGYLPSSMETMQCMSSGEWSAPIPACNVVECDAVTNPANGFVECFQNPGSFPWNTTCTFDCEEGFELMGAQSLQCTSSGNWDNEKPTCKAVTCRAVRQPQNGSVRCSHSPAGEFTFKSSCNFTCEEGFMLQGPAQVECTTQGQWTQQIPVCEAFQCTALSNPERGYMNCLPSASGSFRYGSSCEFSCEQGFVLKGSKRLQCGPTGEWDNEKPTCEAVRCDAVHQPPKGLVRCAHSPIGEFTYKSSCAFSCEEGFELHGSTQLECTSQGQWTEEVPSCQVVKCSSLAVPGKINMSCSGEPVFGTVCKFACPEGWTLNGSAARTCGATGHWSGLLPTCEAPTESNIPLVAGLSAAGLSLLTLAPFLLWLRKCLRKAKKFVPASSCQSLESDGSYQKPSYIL
# Tumor necrosis factor (Homo sapiens), sequence (P01375 whole entry, looked up): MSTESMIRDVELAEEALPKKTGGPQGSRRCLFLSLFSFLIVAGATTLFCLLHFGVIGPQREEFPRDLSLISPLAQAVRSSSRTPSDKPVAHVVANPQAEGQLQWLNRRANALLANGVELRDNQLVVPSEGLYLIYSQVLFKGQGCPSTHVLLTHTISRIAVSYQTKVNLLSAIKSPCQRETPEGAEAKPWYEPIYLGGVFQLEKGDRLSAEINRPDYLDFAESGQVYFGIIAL
smiles,measurement,setting,value
CSC(=O)c1cccc2nnsc12,outcome,[1],inactive
same,outcome,[2],inactive
same,outcome,[3],inactive
same,outcome,[4],inactive
same,outcome,[5],inactive
same,outcome,[6],inactive
same,outcome,[7],inactive
same,outcome,[8],inactive
same,outcome,[9],inactive
same,outcome,[10],inactive
same,outcome,[11],inactive
same,outcome,[12],inactive
same,AC50,[13],4.96 µM (active)
same,outcome,[14],inactive
same,outcome,[15],inactive
same,outcome,[16],inactive
same,outcome,[17],inactive
same,outcome,[18],inactive
same,outcome,[19],inactive
c1ccc2[nH]c(-c3cscn3)nc2c1,outcome,[1],inactive
same,outcome,[2],inactive
same,outcome,[3],inactive
same,outcome,[4],inactive
same,outcome,[5],inactive
same,outcome,[6],inactive
same,outcome,[7],inactive
same,outcome,[20],inactive
same,outcome,[9],inactive
same,outcome,[10],inactive
same,outcome,[11],inactive
same,outcome,[12],inactive
same,outcome,[13],inactive
same,outcome,[14],inactive
same,outcome,[15],inactive
same,outcome,[16],inactive
same,outcome,[17],inactive
same,outcome,[18],inactive
same,outcome,[19],inactive
CC1(C)C(C=C(Cl)Cl)C1C(=O)OCc1cccc(Oc2ccccc2)c1 (centres undefined),outcome,[1],inactive
same,outcome,[2],inactive
same,outcome,[3],inactive
same,outcome,[4],inactive
same,outcome,[5],inactive
same,outcome,[6],inactive
same,AC50,[7],10 µM (active)
same,AC50,[20],6.14 µM (active)
same,outcome,[9],inactive
same,AC50,[10],4.13 µM (active)
same,AC50,[11],4.63 µM (active)
same,outcome,[12],inactive
same,outcome,[13],inactive
same,outcome,[14],inactive
same,outcome,[15],inactive
same,outcome,[16],inactive
same,AC50,[17],14.7 µM (active)
same,outcome,[18],inactive
same,outcome,[19],inactive
CCCN(CCC)C(=O)SCC,outcome,[1],inactive
same,outcome,[2],inactive
same,outcome,[3],inactive
same,outcome,[4],inactive
same,outcome,[5],inactive
same,outcome,[6],inactive
same,outcome,[7],inactive
same,outcome,[20],inactive
same,outcome,[9],inactive
same,outcome,[10],inactive
same,outcome,[11],inactive
same,outcome,[12],inactive
same,outcome,[13],inactive
same,outcome,[14],inactive
same,outcome,[15],inactive
same,outcome,[16],inactive
same,outcome,[17],inactive
same,outcome,[18],inactive
same,outcome,[19],inactive
O=C(c1ccc(O)cc1O)c1ccc(O)cc1O,outcome,[1],inactive
same,outcome,[2],inactive
same,outcome,[3],inactive
same,outcome,[4],inactive
same,outcome,[5],inactive
same,outcome,[6],inactive
same,outcome,[7],inactive
same,outcome,[20],inactive
same,outcome,[8],inactive
same,outcome,[9],inactive
same,outcome,[10],inactive
same,outcome,[11],inactive
same,outcome,[12],inactive
same,outcome,[13],inactive
same,outcome,[14],inactive
same,outcome,[15],inactive
same,outcome,[16],inactive
same,outcome,[17],inactive
same,outcome,[18],inactive
same,outcome,[19],inactive
CCN(Cc1c(F)cccc1Cl)c1c([N+](=O)[O-])cc(C(F)(F)F)cc1[N+](=O)[O-],outcome,[1],inactive
same,outcome,[2],inactive
same,outcome,[3],inactive
same,outcome,[4],inactive
same,AC50,[5],9.02 µM (active)
same,outcome,[6],inactive
same,AC50,[7],13.6 µM (active)
same,outcome,[9],inactive
same,outcome,[10],inactive
same,AC50,[11],11.6 µM (active)
same,outcome,[12],inactive
same,outcome,[13],inactive
same,outcome,[14],inactive
same,AC50,[15],8.9 µM (active)
same,outcome,[16],inactive
same,outcome,[17],inactive
same,outcome,[18],inactive
same,outcome,[19],inactive
